# Measurements as given in PubChem BioAssay (NCI).
# “And” between values parts separate entries of the source, which are not always exact repeats. Equal entries are not always repeated. About 79,000 compounds went through this panel and 15% of them were active in at least one assay; those are over-represented in the sample as a whole. Some compounds were tested as several samples or in several runs, with calls that do not always agree. The source made the active and inactive calls. Cut-off read from the data, not from the text of the source: active = growth inhibition above about 70%; inactive = the rest.
# Assays:
# [1] = NCI Yeast Anticancer Drug Screen. Data for the rad50 strain (AID 155);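 note: 0% = growth of vehicle-only cultures of the same strain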; conditions: S. cerevisiae rad50 strain growth inhibition, stronger effect = higher value
# Summary of the method: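 Growth of the mutant yeast was measured after compound exposure and referenced to vehicle-treated cultures.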
# [2] = NCI Yeast Anticancer Drug Screen. Data for the mec2-1 strain (AID 157); conditions: S. cerevisiae mec2-1 strain, stronger effect = higher value
# Summary of the method: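 mec2-1 yeast strain, carrying an alteration in DNA damage repair or cell cycle control, was exposed to compounds; growth inhibition was measured relative to vehicle-treated controls.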
# [3] = NCI Yeast Anticancer Drug Screen. Data for the sgs1 mgt1 strain (AID 161);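 note: 0% = growth of cultures given vehicle only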; conditions: S. cerevisiae sgs1 mgt1 strain, stronger effect = higher value
# Summary of the method: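 Growth of a repair-deficient yeast mutant was monitored after compound treatment and expressed as inhibition relative to vehicle-treated cultures.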
# [4] = NCI Yeast Anticancer Drug Screen. Data for the cln2 rad14 strain (AID 165);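 note: 0% = growth equal to vehicle treated cultures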; conditions: S. cerevisiae cln2 rad14 strain, stronger effect = higher value
# Summary of the method: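 Yeast carrying cln2 and rad14 alterations (cell cycle control and DNA damage repair) were exposed to compounds. Growth inhibition was measured against vehicle-treated controls.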
# [5] = NCI Yeast Anticancer Drug Screen. Data for the bub3 strain (AID 167); conditions: S. cerevisiae bub3 mutant strain, stronger effect = higher value
# Summary of the method: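 Whole-cell yeast assay. The mutant strain was incubated with compounds, and growth inhibition was determined by comparison with vehicle-treated cells.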
# [6] = NCI Yeast Anticancer Drug Screen. Data for the wt2 strain (AID 169);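 note: 0% = growth of vehicle-treated yeast cultures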; conditions: S. cerevisiae wt2 strain growth inhibition, stronger effect = higher value
# Summary of the method: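 Yeast cells were exposed to test compounds, and growth inhibition was measured relative to vehicle-treated controls.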
# [7] = NCI Yeast Anticancer Drug Screen. Data for the mlh1 rad18 strain (AID 175); conditions: S. cerevisiae mlh1 rad18 strain growth inhibition, stronger effect = higher value
# Summary of the method: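 Growth inhibition of the yeast strain was measured after compound exposure and expressed relative to vehicle-treated controls. The strain carries defined defects in DNA damage repair.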
# [8] = at 5.0 µM (retest, dose inferred, filed as 0.5)
# [9] = at 50.0 µM (retest, dose inferred, filed as 5.0)
smiles,measurement,setting,value
CCC(C)c1ccc(O)c(C(C)CC)c1 (stereo not drawn),growth inhibition,[1]; [8],40% (inactive)
same,growth inhibition,[1]; [9],98% (active)
same,growth inhibition,[1]; at 50.0 µM,58.9% (inactive)
same,growth inhibition,[2]; [8],57% (inactive)
same,growth inhibition,[2]; [9],98% (active)
same,growth inhibition,[2]; at 50.0 µM,30.3% (inactive)
same,growth inhibition,[3]; [8],-26% (inactive)
same,growth inhibition,[3]; [9],72% (active)
same,growth inhibition,[3]; at 50.0 µM,45.8% (inactive)
same,growth inhibition,[4]; [8],15% (inactive)
same,growth inhibition,[4]; [9],60% (inactive)
same,growth inhibition,[4]; at 50.0 µM,27.8% (inactive)
same,growth inhibition,[5]; [8],38% (inactive)
same,growth inhibition,[5]; [9],63% (inactive)
same,growth inhibition,[5]; at 50.0 µM,68.7% (inactive)
same,growth inhibition,[6]; at 1.2 µM,-3% (inactive)
same,growth inhibition,[6]; at 3.7 µM,-13% (inactive)
same,growth inhibition,[6]; at 11.0 µM,-11% (inactive)
same,growth inhibition,[6]; at 33.0 µM,-1% (inactive)
same,growth inhibition,[6]; at 100.0 µM,98% (active)
same,growth inhibition,[7]; [8],44% (inactive)
same,growth inhibition,[7]; [9],99% (active)
same,growth inhibition,[7]; at 50.0 µM,58.9% (inactive)
Fc1ccccc1-c1ncc(-c2ccccc2)o1,growth inhibition,[1]; [8],65% (inactive)
same,growth inhibition,[1]; [9],96% (active)
same,growth inhibition,[1]; at 50.0 µM,23.4% (inactive)
same,growth inhibition,[2]; [8],60% (inactive)
same,growth inhibition,[2]; [9],94% (active)
same,growth inhibition,[2]; at 50.0 µM,22.2% (inactive)
same,growth inhibition,[3]; [8],-14% (inactive)
same,growth inhibition,[3]; [9],60% (inactive)
same,growth inhibition,[3]; at 50.0 µM,51.8% (inactive)
same,growth inhibition,[4]; [8],39% (inactive)
same,growth inhibition,[4]; [9],70% (active)
same,growth inhibition,[4]; at 50.0 µM,13.7% (inactive)
same,growth inhibition,[5]; [8],24% (inactive)
same,growth inhibition,[5]; [9],82% (active)
same,growth inhibition,[5]; at 50.0 µM,16.7% (inactive)
same,growth inhibition,[6]; at 1.2 µM,-1% (inactive)
same,growth inhibition,[6]; at 3.7 µM,-3% (inactive)
same,growth inhibition,[6]; at 11.0 µM,-10% (inactive)
same,growth inhibition,[6]; at 33.0 µM,-2% (inactive)
same,growth inhibition,[6]; at 100.0 µM,28% (inactive)
same,growth inhibition,[7]; [8],36% (inactive)
same,growth inhibition,[7]; [9],91% (active)
same,growth inhibition,[7]; at 50.0 µM,4.3% (inactive)
O=c1[nH]c2cc([N+](=O)[O-])ccc2nc1/C=C(\O)c1ccc([N+](=O)[O-])cc1,growth inhibition,[1]; [8],21% (inactive)
same,growth inhibition,[1]; [9],86% (active)
same,growth inhibition,[1]; at 50.0 µM,54.2% (inactive) and -3.6% (inactive)
same,growth inhibition,[2]; [8],-4% (inactive)
same,growth inhibition,[2]; [9],59% (inactive)
same,growth inhibition,[2]; at 50.0 µM,16.1% (inactive) and -6.35% (inactive)
same,growth inhibition,[3]; [8],13% (inactive)
same,growth inhibition,[3]; [9],85% (active)
same,growth inhibition,[3]; at 50.0 µM,82.1% (active) and -3.95% (inactive)
same,growth inhibition,[4]; [8],4% (inactive)
same,growth inhibition,[4]; [9],38% (inactive)
same,growth inhibition,[4]; at 50.0 µM,34% (inactive) and -15.9% (inactive)
same,growth inhibition,[5]; [8],11% (inactive)
same,growth inhibition,[5]; [9],86% (active)
same,growth inhibition,[5]; at 50.0 µM,4.75% (inactive) and 5.75% (inactive)
CCO/C=C1\SC(=S)N(c2cccc(O)c2)C1=O,growth inhibition,[1]; [8],57% (inactive)
same,growth inhibition,[1]; [9],100% (active)
same,growth inhibition,[1]; at 50.0 µM,28.4% (inactive)
same,growth inhibition,[2]; [8],74% (active)
same,growth inhibition,[2]; [9],100% (active)
same,growth inhibition,[2]; at 50.0 µM,15.3% (inactive)
same,growth inhibition,[3]; [8],13% (inactive)
same,growth inhibition,[3]; [9],90% (active)
same,growth inhibition,[3]; at 50.0 µM,40.4% (inactive)
same,growth inhibition,[4]; [8],29% (inactive)
same,growth inhibition,[4]; [9],72% (active)
same,growth inhibition,[4]; at 50.0 µM,-2.6% (inactive)
same,growth inhibition,[5]; [8],6% (inactive)
same,growth inhibition,[5]; [9],91% (active)
same,growth inhibition,[5]; at 50.0 µM,40.2% (inactive)
same,growth inhibition,[6]; at 1.2 µM,-13% (inactive)
same,growth inhibition,[6]; at 3.7 µM,-13% (inactive)
same,growth inhibition,[6]; at 11.0 µM,-13% (inactive)
same,growth inhibition,[6]; at 33.0 µM,22% (inactive)
same,growth inhibition,[6]; at 100.0 µM,96% (active)
same,growth inhibition,[7]; [8],54% (inactive)
same,growth inhibition,[7]; [9],100% (active)
same,growth inhibition,[7]; at 50.0 µM,70.3% (active)
CCCCCCCCCCCCN,growth inhibition,[1]; [8],71% (active)
same,growth inhibition,[1]; [9],99% (active)
same,growth inhibition,[1]; at 50.0 µM,77.5% (active)
same,growth inhibition,[2]; [8],65% (inactive)
same,growth inhibition,[2]; [9],99% (active)
same,growth inhibition,[2]; at 50.0 µM,45% (inactive)
same,growth inhibition,[3]; [8],-4% (inactive)
same,growth inhibition,[3]; [9],98% (active)
same,growth inhibition,[3]; at 50.0 µM,81.8% (active)
same,growth inhibition,[4]; [8],73% (active)
same,growth inhibition,[4]; [9],100% (active)
same,growth inhibition,[4]; at 50.0 µM,26.6% (inactive)
same,growth inhibition,[5]; [8],56% (inactive)
same,growth inhibition,[5]; [9],98% (active)
same,growth inhibition,[5]; at 50.0 µM,79.7% (active)
same,growth inhibition,[6]; at 1.2 µM,-14% (inactive)
same,growth inhibition,[6]; at 3.7 µM,-21% (inactive)
same,growth inhibition,[6]; at 11.0 µM,-9% (inactive)
same,growth inhibition,[6]; at 33.0 µM,-5% (inactive)
same,growth inhibition,[6]; at 100.0 µM,97% (active)
same,growth inhibition,[7]; [8],70% (active)
same,growth inhibition,[7]; [9],100% (active)
same,growth inhibition,[7]; at 50.0 µM,72.2% (active)
CCSC1=C(C)C(=O)c2ccccc2C1=O,growth inhibition,[1]; [8],35% (inactive)
same,growth inhibition,[1]; [9],99% (active)
same,growth inhibition,[1]; at 50.0 µM,70.1% (active)
same,growth inhibition,[2]; [8],32% (inactive)
same,growth inhibition,[2]; [9],99% (active)
same,growth inhibition,[2]; at 50.0 µM,50.1% (inactive)
same,growth inhibition,[3]; [8],7% (inactive)
same,growth inhibition,[3]; [9],26% (inactive)
same,growth inhibition,[3]; at 50.0 µM,74.2% (active)
same,growth inhibition,[4]; [8],44% (inactive)
same,growth inhibition,[4]; [9],34% (inactive)
same,growth inhibition,[4]; at 50.0 µM,41.9% (inactive)
same,growth inhibition,[5]; [8],-6% (inactive)
same,growth inhibition,[5]; [9],36% (inactive)
same,growth inhibition,[5]; at 50.0 µM,77.2% (active)
same,growth inhibition,[6]; at 1.2 µM,18% (inactive)
same,growth inhibition,[6]; at 3.7 µM,11% (inactive)
same,growth inhibition,[6]; at 11.0 µM,6% (inactive)
same,growth inhibition,[6]; at 33.0 µM,20% (inactive)
same,growth inhibition,[6]; at 100.0 µM,98% (active)
same,growth inhibition,[7]; [8],11% (inactive)
same,growth inhibition,[7]; [9],62% (inactive)
same,growth inhibition,[7]; at 50.0 µM,55% (inactive)
COc1cccc(-c2nnc(-c3ccccc3)o2)c1,growth inhibition,[1]; [8],32% (inactive) and 33% (inactive)
same,growth inhibition,[1]; [9],36% (inactive) and 55% (inactive)
same,growth inhibition,[1]; at 50.0 µM,29.4% (inactive) and 89.1% (active)
same,growth inhibition,[2]; [8],36% (inactive) and 45% (inactive)
same,growth inhibition,[2]; [9],40% (inactive) and 55% (inactive)
same,growth inhibition,[2]; at 50.0 µM,16.4% (inactive) and 85.8% (active)
same,growth inhibition,[3]; [8],-1% (inactive) and 11% (inactive)
same,growth inhibition,[3]; [9],52% (inactive) and 99% (active)
same,growth inhibition,[3]; at 50.0 µM,33.5% (inactive) and 89.4% (active)
same,growth inhibition,[4]; [8],73% (active) and 21% (inactive)
same,growth inhibition,[4]; [9],18% (inactive) and 98% (active)
same,growth inhibition,[4]; at 50.0 µM,32.5% (inactive) and 80.2% (active)
same,growth inhibition,[5]; [8],30% (inactive) and 13% (inactive)
same,growth inhibition,[5]; [9],85% (active) and 98% (active)
same,growth inhibition,[5]; at 50.0 µM,71% (active) and 15.5% (inactive)
same,growth inhibition,[6]; at 1.2 µM,20% (inactive)
same,growth inhibition,[6]; at 3.7 µM,7% (inactive)
same,growth inhibition,[6]; at 11.0 µM,4% (inactive)
same,growth inhibition,[6]; at 33.0 µM,46% (inactive)
same,growth inhibition,[6]; at 100.0 µM,97% (active)
same,growth inhibition,[7]; [8],30% (inactive) and 34% (inactive)
same,growth inhibition,[7]; [9],44% (inactive) and 54% (inactive)
same,growth inhibition,[7]; at 50.0 µM,16.9% (inactive) and 84.1% (active)
